Bioassay records deposited in PubChem BioAssay by several laboratories.
GDH-TPI counter = counter-screen for M. tuberculosis FBA inhibitors: GDH-TPI coupled enzymes; actives 1.2% (n = 360,000); AID 588335; GDH-TPI coupled enzyme counterscreen, NADH absorbance; inhibition, % at 4.8 µM; in the data active = inhibition above about 30%;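 also: 0% = DMSO wells and 100% = wells lacking the enzyme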
Rv3671c protease = inhibits the M. tuberculosis serine protease Rv3671c. P9WHR9. inhibition, % at 5.96 µM. actives 0.048% (n = 320,000). AID 2606; in the data active = inhibition above about 38%;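 also: extracellular domain of Rv3671c used as enzyme; 0% = enzyme with DMSO and 100% = no enzyme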
FBA Mtb inh = inhibits M. tuberculosis FBA enzyme | P9WQA3 | inhibition, % at 1 µM | purified M. tuberculosis FBA, fluorescence read-out | actives 2.3% (n = 360,000); in the data active = inhibition above about 27%;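 also: 0% = vehicle and 100% = reference inhibitor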
Target sequence (P9WQA3 whole entry, looked up): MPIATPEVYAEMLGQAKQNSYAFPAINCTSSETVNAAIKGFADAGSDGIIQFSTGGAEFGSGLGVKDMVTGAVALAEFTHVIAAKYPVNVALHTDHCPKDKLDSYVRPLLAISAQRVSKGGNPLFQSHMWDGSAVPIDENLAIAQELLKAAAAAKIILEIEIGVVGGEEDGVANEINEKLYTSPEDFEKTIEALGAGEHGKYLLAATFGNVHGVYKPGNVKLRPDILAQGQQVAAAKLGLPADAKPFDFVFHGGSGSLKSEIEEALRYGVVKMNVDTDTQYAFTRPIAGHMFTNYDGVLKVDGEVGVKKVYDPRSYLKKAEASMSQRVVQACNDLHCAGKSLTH
UGM FP inh = Mtb UDP-galactopyranose mutase inhibition; P9WIQ1; purified UGM, fluorescence polarization probe displacement; inhibition, % at 10 µM; actives 0.06% (n = 320,000); in the data active = inhibition above about 10%, passing the limit was not always enough
* marks the source's active call; other numbers are inactive results; nt = no result shown; + = active, no number. In the library only some 3.5% were active in any assay of this set; here they are far more common.

SMILES | GDH-TPI counter | Rv3671c protease | FBA Mtb inh | UGM FP inh
COc1ccccc1C1NC(=O)NC(C)=C1C(=O)OCC1CCCCC1 (stereo unspecified) | 2 | nt | -3 | nt
CN(C)CCN1CCN(C2CN(C3CCCC3)S(=O)(=O)C2)CC1 (stereo unspecified) | nt | nt | -1 | nt
CC(=O)N1CCN(Cc2nc3ccc(Cl)cc3n2CCO)CC1 | -3 | 3 | 2 | -1
O=C(CCc1cccc(Cl)c1)N1CCCC(Nc2ccccc2)C1 (stereo unspecified) | -2 | 3 | 3 | 0
CCOc1ccc(N2CC(C(=O)Nc3nnc(Cc4ccccc4)s3)CC2=O)cc1 (stereo unspecified) | 6 | -5 | 1 | 2
CC(C)Cn1c(-c2cccs2)nc2nc3ccccc3nc21 | 19 | -8 | + | 0
COc1ccccc1/C=C/C=N/NC(=O)c1cc(-c2ccco2)[nH]n1 | 32* | -11 | -1 | 2
COc1cc(/C=N/n2cnnc2-n2nc(C)cc2C)cc([N+](=O)[O-])c1O | 38* | 4 | -11 | 0
O=c1c2c(nc3c(-c4cccc5ccccc45)c[nH]n13)CCC2 | 5 | -6 | 129* | -1
CCOC(=O)/C(=N\Nc1ccccc1)S(=O)(=O)c1ccccc1 | 31* | 2 | -2 | -2
CC(C)(C)c1ccc(OC(=O)Nc2ccc(O)c(C(=O)O)c2)cc1 | -2 | 6 | 80* | 1
N#CCc1ccc(NC(=O)/C=C/c2ccc([N+](=O)[O-])o2)cc1 | 34* | nt | -1 | nt
CC1CCN(C(=O)COC(=O)c2ccccc2NC(=O)c2ccco2)CC1 | 6 | 7 | 1 | 0
Cc1ccc(C2CC(c3ccccc3)=NN2c2ccc(S(N)(=O)=O)cc2)cc1 (stereo unspecified) | -2 | nt | + | nt
O=[N+]([O-])c1ccc(O)c(C=Nc2cccc3ccccc23)c1 | 15 | -1 | 23 | -2
CCN(CC(=O)Nc1ccc(NC(C)=O)cc1)C(=O)CCCN1C(=O)c2ccccc2C1=O | 0 | -3 | -4 | 3
CCCCn1c(N)c(N(CCOC)C(=O)COC(=O)c2ccccc2NCCO)c(=O)[nH]c1=O | 12 | nt | 124* | nt
Cc1cc(OCC(=O)N[C@H](C(=O)O)c2ccccc2)c2c3c(c(=O)oc2c1)CCC3 | 4 | -4 | 114* | -3
COc1ccc(C2(CCN=Cc3ccc(N(C)C)cc3)CCOC(C)(C)C2)cc1 (stereo unspecified) | 29 | -6 | 0 | 1
CCOc1cc(/C=N/Nc2nc(N3CCCC3)nc(N3CCCC3)n2)ccc1O | 36* | 9 | 1 | 1
N#C/C(=C\c1c(N2CCOCC2)nc2ccccn2c1=O)C(=O)NC1CCS(=O)(=O)C1 (stereo unspecified) | 13 | -8 | + | 0
O=S(=O)(N/N=C/c1cccnc1)c1ccc(Cl)c(Cl)c1 | -2 | -13 | -4 | 0
C[C@@H]1CN([C@H](C)CO)C(=O)CCCn2cc(nn2)CO[C@H]1CN(C)C(=O)Nc1ccc(F)cc1 | -8 | nt | 4 | nt
COCCCNC(=S)N/N=C/c1ccc(N(C)C)cc1 | 15 | 8 | 48* | -3
COc1ccc(C2/C(=C(/O)c3ccccc3)C(=O)C(=O)N2c2ccccn2)c(OC)c1 (stereo unspecified) | 31* | -3 | 1 | 0
SMILES | GDH-TPI counter | Rv3671c protease | FBA Mtb inh | UGM FP inh
C=CCn1c(=N)c(C(=O)NCCCOC)cc2c(=O)n3cccc(C)c3nc21 | 15 | -3 | + | -4
CNc1cncc(-c2ccc(S(C)(=O)=O)cc2)n1 | 16 | nt | 171* | nt
CCc1ccc2[nH]cc(S(=O)(=O)c3ccc(C)c(C)c3)c(=O)c2c1 | -11 | -23 | 0 | -1
CCN(CC)S(=O)(=O)c1ccc2c(c1)c(=O)c(C(=O)NCc1ccco1)cn2C | 2 | -3 | -1 | 12*
N=c1c(C(=O)NC2CCCC2)cc2c(=O)n3ccccc3nc2n1CCCN1CCOCC1 | 10 | -5 | 158* | 4
CCN1CCC[C@H]1CNCCCn1cnc2c(SC)ncnc21 | 2 | nt | 1 | nt
CCc1ccc(-c2cc(C(=O)O)c3ccccc3n2)s1 | 38* | nt | 152* | 4
COC(=O)/C=C/C1=CN(Cc2ccccc2)CCC1=O | 61* | 3 | -2 | -1
O=C(N/N=C/C=C/c1ccc([N+](=O)[O-])cc1)C1COc2ccccc2O1 (stereo unspecified) | 35* | 0 | 0 | 2
CCCN(CC(=O)Nc1cc(Cl)ccc1Cl)C(=O)c1ccc2n[nH]nc2c1 | 6 | -8 | -1 | -1
CS(=O)(=O)N(CC(=O)NC1CCCCCC1)Cc1ccc(Cl)cc1 | 10 | 4 | 4 | 5
Cn1c(=O)n(C)c2cc(/C=N/N=C3/NC(=O)C(CC(=O)O)S3)ccc21 (stereo unspecified) | 38* | -10 | -1 | 1
CCN1CCc2nc(NC(=O)c3ccccc3)sc2C1 | 33* | -10 | -1 | -1
CSc1ccc(/C=N/NC(=O)c2cc(O)cc(O)c2)cc1 | 49* | -11 | 2 | 3
Cc1ccc(N2CC(C(=O)Nc3cccnc3)CC2=O)cc1Cl (stereo unspecified) | 4 | 1 | 1 | 2
Cc1ccc2nc3c(cc(C(=O)NC4CCCC4)c(=N)n3CCCn3ccnc3)c(=O)n2c1 | nt | 1 | nt | 2
O=c1oc(-c2ccccc2)cc(Cl)c1Cl | 17 | -12 | 12 | 0
COCCn1c(=N)c(C(=O)NCCc2ccccc2)cc2c(=O)n3cccc(C)c3nc21 | -2 | 6 | 117* | -1
C[C@H](NS(=O)(=O)c1ccc(Cl)cc1)C(=O)OCC(=O)NCCc1ccc(S(N)(=O)=O)cc1 | -2 | nt | 0 | nt
O=C(O)c1cc(-c2ccco2)nc2ccccc12 | 26 | 10 | 181* | 0
CCOC(=O)C1CCCN(C(=O)c2ccc(-c3ccccc3)cc2)CC1 (stereo unspecified) | 4 | nt | -3 | nt
Cc1cccc(NC(=O)CCCCCN2C(=O)[C@@H]3Cc4ccccc4CN3C2=O)c1 | -3 | 3 | -2 | -4
COc1cc(/C=C2/C(=O)ON=C2c2ccccc2)ccc1O | 37* | -8 | -1 | 3
Cc1ccc(CNC(=O)C2CCN(S(=O)(=O)c3c(C)noc3/C=C/c3ccco3)CC2)cc1 | 37* | -22 | -4 | -4
O=C(Nc1nnc(SCc2ccc(Cl)cc2)s1)c1ccco1 | 32* | -3 | -2 | 0
SMILES | GDH-TPI counter | Rv3671c protease | FBA Mtb inh | UGM FP inh
COC(=O)C1=C(C)NC2=C(C(=O)CC(C)(C)C2)C1c1cn(Cc2ccc(Br)cc2)nc1-c1ccccc1 (stereo unspecified) | 20 | -21 | 19 | 1
Cc1nn(-c2ccccc2)c2nc(N)c(C(N)=O)cc12 | 20 | 3 | 71* | 1
COC(=O)c1nccnc1N | -2 | nt | 146* | nt
CCN1CCN(CCCNC(=O)c2cc3cc4ccc(OC)cc4nc3o2)CC1 | 25 | -3 | + | -1
COC(=O)C1=CN(C(C)C)C=C(C(=O)OC)C1c1cc(Br)c(OC)c(OC)c1 | 6 | 1 | 154* | -3
CC(C)Oc1cc2oc(=O)c3c(c2cc1Cl)CCC3 | 9 | 2 | 5 | -1
Cc1ccc(-n2c(N)c(C(=O)Nc3c(C)n(C)n(-c4ccccc4)c3=O)c3nc4ccccc4nc32)cc1 | 9 | 3 | 4 | 0
